Data taken from PubChem BioAssay (Tox21).
Records with an inconclusive call do not appear. Where a call stands in place of a potency, no number is given. Activity calls are given as the source filed them. Calls come from the whole dose curve.

Assay: qHTS assay for small molecule agonists of the antioxidant response element (ARE) signaling pathway - cell viability counter screen (AID 743203); note: nearly all actives have a fitted effect of over 55% in size
Details: ARE-bla HepG2 viability, CellTiter-Glo luminescence, 16 h; series mostly up to 73.3 µM
Text: National Center for Advancing Translational Sciences [NCATS]
NIH Chemical Genomics Center [NCGC]
U.S. Environmental Protection Agency [EPA]
National Institutes of Environmental Health Sciences [NIEHS]
National Toxicology Program [NTP]
U.S. Food and Drug Administration [FDA]
Oxidative stress has been implicated in the pathogenesis of a variety of diseases ranging from cancer to neurodegeneration. The antioxidant response element (ARE) signaling pathway plays an important role in the amelioration of oxidative stress. The CellSensor ARE-bla HepG2 cell line (Invitrogen) can be used for analyzing the Nrf2/antioxidant response signaling pathway. Nrf2 (NF-E2-related factor 2) and Nrf1 are transcription factors that bind to AREs and activate these genes. The CellSensor ARE-bla Hep G2 cell line contains a beta-lactamase reporter gene under control of the Antioxidant Response Element (ARE) stably integrated into HepG2 cells. The activation of the report gene under culture conditions can be detected by fluorescence intensity. This cell line has been used to screen the Tox21 10K compound library to identify agonists that induce oxidative stress. The cytotoxicity of the Tox21 compound library against the ARE-bla cell line was tested in parallel by measuring the cell viability using CellTiter-Glo assay (Promega, Madison, WI) in the same wells.
Tox21 Assay Protocol Summary:
ARE-bla HepG2 cells were dispensed at 2,000 cells/5 ul/well in 1536-well white wall/solid bottom plates using a Multidrop Combi (ThermoFisher Scientific, Waltham, MA) dispenser. After the assay plates were incubated at 37C/5% CO2 for 5 hrs, 23 nL of compounds dissolved in DMSO, positive controls or DMSO only was transferred to the assay plate by a pintool work station (Kalypsys, San Diego, CA). The plates were incubated at 37C/5% CO2 for 16 hrs, followed by addition of 4 ul/well of CellTiter-Glo reagent into the assay plates using a Flying Reagent Dispenser (Aurora Discovery, San Diego, CA). After 30 min incubation at room temperature, the luminescence intensity in the assay plates was measured using a ViewLux (PerkinElmer, Shelton, CT) plate reader.
Potency is the fitted concentration of half-maximal effect.

| SMILES | Potency |
| --- | --- |
| CCCCCCCCCCCCCC(=O)O | inactive |
| CCc1cccc(O)c1 | inactive |
| CCc1cccc(CC)c1N | inactive |
| C[Si](C)(C)N[Si](C)(C)C | inactive |
| N#CCC(=O)O | inactive |
| COc1ccc2cc3[n+](cc2c1OC)CCc1cc2c(cc1-3)OCO2 | inactive |
| CC/C(C)=N/O | inactive |
| O=C1C(N(CO)C(=O)NCO)N(CO)C(=O)N1CO (stereo not given) | inactive |
| O=C1CCCCCCCCCCC1 | inactive |
| C[n+]1ccn(CCO)c1 | inactive |
| CO[Si](CCCNCCN)(OC)OC | inactive |
| Oc1ccc(Cc2ccccc2O)cc1 | inactive |
| CC(C)=CCC/C(C)=C/C=O | inactive |
| CC1=CC(=O)CC(C)(C)C1 | inactive |
| CC(=O)c1nccs1 | inactive |
| CCOC(=O)CC(=O)OCC | inactive |
| O=[N+]([O-])c1ccccc1C(F)(F)F | inactive |
| c1cnc2c(c1)ccc1cccnc12 | 5.45 µM (active) |
| Cc1ccccc1Cl | inactive |
| CC1(C)C(=O)N(Cl)C(=O)N1Cl | inactive |

| SMILES | Potency |
| --- | --- |
| Cc1cc(CC(=O)O)n(C)c1C(=O)c1ccc(Cl)cc1 | inactive |
| O=C1OC(=O)c2c(Cl)c(Cl)c(Cl)c(Cl)c21 | inactive |
| CC(=O)OCCC(C)C | inactive |
| CC(=O)Nc1ccc(CC(=O)O)cc1 | inactive |
| CCCOC(=O)NCCCN(C)C | inactive |
| Cc1cc(C)cc(O)c1 | inactive |
| CN1CCCC1=O | inactive |
| NC(=O)c1ncn([C@@H]2O[C@H](CO)[C@@H](O)[C@H]2O)n1 | inactive |
| CCCCCCCCO | inactive |
| Cc1cccc(C)c1[N+](=O)[O-] | inactive |
| OCCOCCOCCOCCOCCO | inactive |
| OC1CCCCC1 | inactive |
| Cc1ccc(C(C)C)cc1 | inactive |
| COC(=O)OC | inactive |
| C=C(C)CC(C)(C)C | inactive |
| COc1cc(NC(=O)CC(C)=O)c(OC)cc1Cl | inactive |
| CCCCCCCCC(=O)O | inactive |
| O=C(O)C1=NN(c2ccc(S(=O)(=O)O)cc2)C(=O)C1 | inactive |
| O=C(O)Cc1c[nH]c2ccccc12 | inactive |
| OCC(CO)(CO)CO | inactive |
